# LGR2 antag – inhibitors of bursicon-induced LGR2 CRE-luciferase signal, primary screen, cell-based, HEK293, CRE-luciferase reporter, bursicon stimulation | bursicon-stimulated, 4 h | inhibition, % at 9.99 µM | AID 720647, 2013 | actives 0.35% (n = 380,000);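 active = drop in luminescence signal, shown as inhibition above about 50% in the replicate tests, limit read from the data, passing the limit was not always enough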;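 note: agonist challenge used bursicon conditioned medium at about half maximal strength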
# TROY NFkB inh – inhibitors of TROY-driven NF-kB signaling, primary screen, Q293 LMP1-TROYcd cells, NF-kB luciferase, uHTS | Q293 LMP1-TROYcd NF-kB luciferase reporter, 4 h | inhibition, % at 10 µM | actives 0.98% (n = 360,000);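 active = compounds whose plate-normalised and pattern-corrected inhibition of the luciferase reporter signal at the single screening dose is 50% or more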
# EBV LMP1 NFkB – EBV LMP1-driven NF-kappaB luciferase reporter inhibitors, primary screen, cell-based, luminescence, single point | actives 0.69% (n = 350,000) | inhibition, % at 12.5 µM | LMP1-induced NF-kappaB luciferase reporter cells; in the data active = inhibition above about 41%;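 note: 0% = neutral control wells and 100% = reference inhibitor control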
# EWS-Fli block – EWS/Fli-driven NR0B1 reporter inhibitors, primary screen, A673 cells, NR0B1 luciferase, luminescence, MLPCN library; actives 0.67% (n = 350,000); viability-normalised; inhibition, % at 12.6 µM;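 active = mean inhibition of at least 50% after viability correction, with every replicate also passing that limit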;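 note: firefly luciferase signal divided by Alamar Blue viability fluorescence both relative to DMSO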
# PAX8 inh HTS – inhibitors of PAX8-driven TPO luciferase reporter, primary screen, RMG-I cells, single concentration; SteadyGlo, 24 h; inhibition, % at 12.6 µM; actives 1.2% (n = 360,000); AID 652154, 2013;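 active = mean replicate inhibition at least 60% with every replicate also reaching 60%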;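 note: luciferase light reporting Pax8 driven TPO promoter activity; plate controls were median of neutral control wells for no effect and mitoxantrone controls for full effect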
# TWEAK Fn14 block – inhibitors of TWEAK-Fn14 signaling, primary screen, luciferase reporter cells, uHTS | TWEAK-stimulated Fn14 reporter cells, luciferase luminescence, 8 h | inhibition, % at 10 µM | actives 2% (n = 360,000) | AID 1159606, 2016; in the data active = inhibition above about 50%
# An asterisk follows results filed as active; i = inactive; . = no result given. The list is not random: actives were taken first. Their share in the collection is about 3.2%.
SMILES,LGR2 antag,TROY NFkB inh,EBV LMP1 NFkB,EWS-Fli block,PAX8 inh HTS,TWEAK Fn14 block
Fc1ccccc1/C=N/n1cc(-c2ccccc2)[nH]c1=S,-34,23,-6,20,-52,-1
Cc1cc(NC(=O)c2ccccc2Cl)c(C(C)C)cc1O,.,-1,-5,.,.,11
O=C(c1ccccc1)N1CC2(C1)[C@H](c1ccccc1)[C@H](CO)N2C(=O)CC1CC1,16,.,.,7,.,.
c1ccc2c(c1)CCN(c1ncnc3c1[nH]c1ccccc13)C2,.,48,39,.,.,85*
COc1ccc(S(=O)(=O)N2c3ccccc3OCC2C(C)(C)C)cc1 (stereo not given),18,4,-6,58*,17,-6
Cc1cc(C(=O)N/N=C/c2ccc3c(c2)OCO3)c2ccccc2n1,-14,20,-4,47,11,8
O=C(Nc1nc(-c2ccccn2)cs1)c1ccc(Cl)s1,-9,-59,73*,3,38,-31
O=C(COC(=O)c1cccnc1)Nc1ccccc1,.,-8,-6,.,.,2
O=C(CN1C(=O)COc2ccccc21)N(Cc1cccnc1)Cc1cccc(F)c1,-15,16,7,.,.,68*
COc1ccc(C2=CC(=O)CC(c3ccc(OC)cc3)C2)cc1 (stereo not given),-10,-49,24,-20,-11,-21
FC(F)(F)c1cccc(NC(=S)NCc2ccc(Cl)cc2)c1,-9,60*,-4,.,17,57*
O=[N+]([O-])c1cc(S(=O)(=O)Nc2cccc(C(F)(F)F)c2)ccc1-n1nnc2ccccc21,.,58*,0,.,.,14
O=C(N/N=C/c1cc(Cl)ccc1O)c1ccncc1,-18,-10,-2,16,66*,9
COc1ccc(NC(=O)N(C)C[C@H]2Oc3ncc(-c4cccnc4)cc3C(=O)N([C@@H](C)CO)C[C@H]2C)cc1,0,.,.,-2,-2,.
C[C@H](CO)N1C[C@H](C)[C@@H](CN(C)Cc2ccc3c(c2)OCO3)Oc2c(NC(=O)Nc3ccc(C(F)(F)F)cc3)cccc2C1=O,60*,.,.,6,.,.
COc1ccc(NC(=O)Nc2ccc3c(c2)CC(=O)N([C@@H](C)CO)C[C@H](C)[C@@H](CN(C)Cc2ccc(C(F)(F)F)cc2)O3)cc1,-10,.,.,15,70*,.
COc1cc2c3nnc(-c4ccc(F)cc4)c-3cn(Cc3ccccc3)c2cc1OC,16,-133,-158,42,69*,i
CCN(CC)CCNCC(=O)N1c2ccccc2CCc2ccc(NC(=O)OC)cc21,7,-4,7,17,4,105*
Cc1ccc(S(=O)(=O)N[C@H]2CC[C@H](CC(=O)NCCCN(C)C)O[C@@H]2CO)cc1,14,.,.,.,.,.
COc1cccc(C=NNc2ccc([N+](=O)[O-])cn2)c1OC,-49,-36,-15,-80,-130,-51
CN(C)/C=N/C(=S)Nc1ccccc1F,.,.,-5,.,.,74*
COc1ccc(NC(=O)N(C)C[C@@H]2Oc3ccc(NC(=O)CCC(F)(F)F)cc3CC(=O)N([C@H](C)CO)C[C@@H]2C)cc1,-6,.,.,-7,-7,.
Cc1ccn2cc(-c3ccc(Br)cc3)nc2c1,59*,33,24,62*,1,73*
CN(C)c1ccc(NC(=O)C2C3C=CC(C3)C2C(=O)O)cc1 (stereo not given),-15,-5,-4,-70,-11,42
Cn1c(-c2ccccc2)cnc1SCC(=O)N1CCCCC1,.,61*,66*,.,.,93*
SMILES,LGR2 antag,TROY NFkB inh,EBV LMP1 NFkB,EWS-Fli block,PAX8 inh HTS,TWEAK Fn14 block
CCN=C1S/C(=C\c2ccc(O)c(OCC)c2)C(=O)N1CC,-19,-1,-6,4,-31,-18
COC(=O)N/N=C/c1cc(Br)ccc1O,-15,-2,-3,9,-19,-4
Nc1nc(CCl)nc(N(c2ccccc2)c2ccccc2)n1,0,0,.,33,99*,10
CCOC(=O)c1ccc(Nc2nc(C(=O)OCC)nc3ccccc23)cc1,.,7,8,.,.,23
O=C(Cc1ccccn1)N[C@H]1CC[C@@H](CCn2cc(-c3ccccc3)nn2)O[C@H]1CO,12,.,.,6,7,.
O=C(NCc1ccccc1F)c1ccc2c(c1)OCO2,-22,4,1,.,.,34
CCCC(=O)Nc1ccc2c(c1)C(=O)N(C)C[C@H](OC)[C@@H](C)CN(C(=O)c1cnccn1)[C@H](C)CO2,-6,.,.,0,.,.
O=c1cc(-c2ccccc2Cl)oc2c(NS(=O)(=O)c3cc(Cl)cc(Cl)c3O)ccc(O)c12,.,68*,12,.,.,65*
CC(=O)c1c(C)[nH]c(C)c1C(C)=O,.,10,-3,.,.,62*
C[C@@H]1CCCCO[C@@H](CN(C)C(=O)Nc2ccc(C(F)(F)F)cc2)[C@H](C)CN([C@H](C)CO)C(=O)c2cc(NS(=O)(=O)c3ccccc3)ccc2O1,14,.,.,23,84*,.
CC(C)Cc1nc2oc3c(Cl)ncnc3c2c2c1CCC2,-2,-7,-2,58*,.,90*
Cc1c(/C=N/Nc2nc3ccccc3[nH]2)c2ccccc2n1C,-1,55*,-28,-1,36,94*
CC(C)NC(=O)[C@@]1(c2ccc([N+](=O)[O-])cc2)CC(=O)N(CC23CC4CC(CC(C4)C2)C3)[C@@H]1c1ccc(CO)cc1,.,.,.,-4,15,.
CN1c2ccccc2C(C)(C)C12C=Nc1c(cc(N3CCOCC3)c3ccccc13)O2 (stereo not given),.,31,-1,.,72*,24
Cc1ccc(O)c(C(=O)/C=C/c2ccc3c(c2)OCCCO3)c1,-30,-26,3,-12,-107,56*
O=C(Nc1ccc2c(c1)[C@H]1C[C@@H](CC(=O)N3CCCCC3)O[C@H](CO)[C@H]1O2)NC1CCCCC1,1,.,.,-5,-1,.
CC[C@@]1(O)C(=O)OCc2c1cc1n(c2=O)Cc2cc3c(CN(C)C)c(O)ccc3nc2-1,97*,79*,75*,63*,102*,33

# Screening results deposited in PubChem BioAssay by several laboratories.
